Measured values from PubChem BioAssay AID1159580 (chemical genetic matrix, 2015).
The whole screen tested about 5,500 compounds, of which about 2,000 (36%) were called active. Inconclusive results (about 18%) are left out. Some of the results follow. Unmarked numbers belong to inactive results. Cut-off read from the data, not from the text of the source: active = normalized growth mostly below about 0.91 (no sharp cut-off); inconclusive = no clear call, values can overlap the other calls; inactive = mostly above about 0.92.

Assay: chemical genetic growth profiling, strain panel (AID 1159580);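 note: tested at 20 µM; growth read once vehicle control cultures reached saturation at 30 °C; 1 = growth at the plate median or of vehicle wells; lower values mean less growth of the strain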
Conditions: S. cerevisiae deletion strains, growth OD
[1] = locus YAL040C, strain CLN3, stronger effect = lower value
[2] = locus YCL061C, strain MRC1 (second series), stronger effect = lower value
[3] = locus YDR363W, strain ESC2, stronger effect = lower value
[4] = locus YER002W, strain NOP16, stronger effect = lower value
[5] = locus YGR078C, strain PAC10, stronger effect = lower value
[6] = locus YJR075W, strain HOC1, stronger effect = lower value
[7] = locus YNL175C, strain NOP13, stronger effect = lower value
[8] = locus YNL197C, strain WHI3, stronger effect = lower value
[9] = locus YNL224C, strain SQS1, stronger effect = lower value
[10] = locus YOR083W, strain WHI5 (second series), stronger effect = lower value
[11] = locus YPL055C, strain LGE1, stronger effect = lower value
[12] = locus YDR150W, strain NUM1, stronger effect = lower value
[13] = locus YMR307W, strain GAS1, stronger effect = lower value

Q: Which results are given for `Nc1ncnc2c1c(-c1ccc(Oc3ccccc3)cc1)cn2C1CCCC1`?
A: normalized growth [1]: 0.94; normalized growth [2]: 1.01; normalized growth [3]: 1.02; normalized growth [4]: 1.02; normalized growth [5]: 0.934; normalized growth [6]: 1.02; normalized growth [7]: 1.01; normalized growth [8]: 1.1; normalized growth [9]: 0.952; normalized growth [10]: 0.838 (active); normalized growth [11]: 0.989

Q: With `Nc1ncnc2c1ncn2C1CCCC1` as the compound, how does the normalized growth [1] read?
A: 1.01

Q: And the normalized growth [12]?
A: 1

Q: And the normalized growth [3]?
A: 1.02

Q: What about the normalized growth [4] of the same compound?
A: 1.01

Q: What about the normalized growth (locus YGR229C, strain SMI1, stronger effect = lower value) of the same compound?
A: 1.02

Q: What about the normalized growth [6] of the same compound?
A: 1.04

Q: What about the normalized growth [13] of the same compound?
A: 1.01

Q: And the normalized growth (locus YNL128W, strain TEP1, stronger effect = lower value)?
A: 1.03

Q: And the normalized growth [7]?
A: 1.01

Q: And the normalized growth [8]?
A: 1.01

Q: And the normalized growth [9]?
A: 1.03

Q: And the normalized growth [10]?
A: 1.01

Q: And the normalized growth (locus YPL241C, strain CIN2, stronger effect = lower value)?
A: 1.01

Q: For `C[C@@H]1O[C@@H](O[C@H]2C[C@@H](O)[C@]3(CO)[C@@H]4C(CC[C@]3(O)C2)[C@@]2(O)CC[C@H](C3COC(=O)C3)[C@@]2(C)C[C@H]4O)[C@H](O)[C@H](O)[C@H]1O` (some centres not stated), which normalized growth [1] is on record?
A: 0.998

Q: And the normalized growth [2]?
A: 1

Q: What about the normalized growth [12] of the same compound?
A: 0.996

Q: And the normalized growth [3]?
A: 1

Q: And the normalized growth [4]?
A: 0.996

Q: What about the normalized growth [5] of the same compound?
A: 1.01

Q: What about the normalized growth [13] of the same compound?
A: 1.01

Q: And the normalized growth [7]?
A: 0.98

Q: And the normalized growth [8]?
A: 1

Q: What about the normalized growth [9] of the same compound?
A: 0.974

Q: And the normalized growth (locus YNL322C, strain KRE1, stronger effect = lower value)?
A: 1.01

Q: What about the normalized growth [10] of the same compound?
A: 1.05

Q: What about the normalized growth [11] of the same compound?
A: 1.01
